Inconclusive results are not listed. The source made the active and inactive calls. Calls follow the shape of the full dose curve.
Assay: qHTS for Inhibitors of Cell Surface uPA Generation: Wild-type Protective Antigen (WT-PrAg) Counterscreen for Cherry-picked Compounds; also: 0% is about no effect
Conditions: cells, WT protective antigen toxicity counterscreen; series mostly up to 115 µM; activity (protection): at the top concentration

**Q.** With `CC(=O)[C@@]1(O)[C@H](C)CC2C3CC=C4CC(OP(=O)(O)O)CC[C@]4(C)C3CC[C@@]21C` (some centres not stated) as the compound, how does the “activity (protection)” value read?
**A.** 0.986% (inactive)

**Q.** With `COc1ccccc1CNC(=O)CCCn1nc(C)c2c(C)n(-c3ccccc3)nc2c1=O` as the compound, how does the “activity (protection)” value read?
**A.** -1.72% (inactive)

**Q.** For `CCN(CC)C(=O)Cn1cc(/C=C(\C#N)C(=O)NC2CC2)c2ccccc21`, which “activity (protection)” value is on record?
**A.** 2.13% (inactive)

**Q.** With `Cc1ccccc1C(=O)NCC(=O)Nc1ccc(C)c(S(=O)(=O)N2CCCCCC2)c1` as the compound, how does the “activity (protection)” value read?
**A.** -2.13% (inactive)

**Q.** Which “activity (protection)” value does the source give for `NC(=O)CC(NC(=O)Cc1cccc2ccccc12)c1ccc(N2CCN(c3ccc(F)cc3)CC2)c([N+](=O)[O-])c1` (configuration not stated) here?
**A.** -0.604% (inactive)

**Q.** For `Cc1cc(=O)[nH]c2c(C)cc(S(=O)(=O)Nc3ccc(O)cc3)cc12`, which “activity (protection)” value is on record?
**A.** -1.13% (inactive)

**Q.** With `COCCn1c(SCC(=O)Nc2ccc(F)cc2)nc2ccccc2c1=O` as the compound, how does the “activity (protection)” value read?
**A.** 4.62% (inactive)

**Q.** Which “activity (protection)” value does the source give for `Cc1ccnc(N2CCN(C(=O)CSc3nc4ccccc4nc3N3CCC(C)CC3)CC2)c1` here?
**A.** -2.13% (inactive)

**Q.** Which “activity (protection)” value does the source give for `O=C(CSc1ccc(Cl)cc1)N1CCCC1` here?
**A.** -1.93% (inactive)

**Q.** With `CCOC(=O)c1ccccc1N=Cc1c(O)c2ccccc2oc1=O` as the compound, how does the “activity (protection)” value read?
**A.** -1.45% (inactive)

**Q.** For `O=C(N/N=C/c1cccnc1)c1ccccc1[N+](=O)[O-]`, which “activity (protection)” value is on record?
**A.** -1.19% (inactive)

**Q.** Which “activity (protection)” value does the source give for `O=C(NC1CCCCC1)C(c1ccco1)N(C(=O)c1csnn1)c1cccc(Cl)c1` (configuration not stated) here?
**A.** 1.16% (inactive)

**Q.** Which “activity (protection)” value does the source give for `CN1CCN(C2=Nc3ccccc3Oc3ccc(Cl)cc32)CC1` here?
**A.** -0.292% (inactive)

**Q.** For `COc1ccc(C(=O)OCC(=O)N(C)C2CCS(=O)(=O)C2)cc1S(=O)(=O)N(C)Cc1ccccc1` (configuration not stated), which “activity (protection)” value is on record?
**A.** 1.43% (inactive)

**Q.** Which “activity (protection)” value does the source give for `Cc1ccc(NC2CCCN(C(=O)Cc3nonc3C)C2)cc1C` (configuration not stated) here?
**A.** -0.306% (inactive)

**Q.** With `CCOC(=O)[C@H]1[C@H]2COc3ccc(Br)cc3[C@@H]2N2C(=O)c3c(C)cc(C)cc3NC(=O)[C@@]12C` as the compound, how does the “activity (protection)” value read?
**A.** 1.23% (inactive)

**Q.** With `CC(C)(C)OC(=O)N(Cc1ccccc1)Cc1ccccc1OCc1cccc(NC(=O)C2CC2)c1` as the compound, how does the “activity (protection)” value read?
**A.** -1.87% (inactive)

**Q.** With `O=C(CSC1=NS(=O)(=O)c2ccccc2N1)Nc1nccs1` as the compound, how does the “activity (protection)” value read?
**A.** 0.09% (inactive)

**Q.** For `CCOc1ccc(C2(C)CC(=O)N(C)C2=O)cc1` (configuration not stated), which “activity (protection)” value is on record?
**A.** -1.37% (inactive)

**Q.** Which “activity (protection)” value does the source give for `COc1ccc(C2C(C(=O)c3ccc(C)o3)=C(O)C(=O)N2CC2CCCO2)cc1OC` (configuration not stated) here?
**A.** 0.734% (inactive)

**Q.** With `Cc1cc(COc2ccccc2)oc1C(=O)O` as the compound, how does the “activity (protection)” value read?
**A.** -0.762% (inactive)

**Q.** Which “activity (protection)” value does the source give for `COc1ccc(CNC(=O)C2CCC(CNS(=O)(=O)c3ccc(C)cc3)CC2)cc1` (configuration not stated) here?
**A.** -1.42% (inactive)

Source: PubChem BioAssay AID720518 (National Center for Advancing Translational Sciences (NCATS), 2013)
